In all, about 5,500 compounds went through this assay and about 2,000 (36%) were called active. Not shown: some 18% with an inconclusive outcome. Rule as the data show it: active = normalized growth mostly below about 0.91 (no sharp cut-off); inconclusive = no clear call, values can overlap the other calls; inactive = mostly above about 0.92. The list shows a part of the results.
Assay: chemical genetic growth profiling, strain panel (AID 1159580);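 also: tested at 20 µM; growth read once vehicle control cultures reached saturation at 30 °C; 1 = growth at the plate median or of vehicle wells; lower values mean less growth of the strain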
Settings: growth OD

Measured: normalized growth

CC(=O)N[C@@H](CC(C)C)C(=O)O
inactive: S. cerevisiae deletion strains, locus YJR066W, strain TOR1, stronger effect = lower value 1.02 | S. cerevisiae deletion strains, locus YJR075W, strain HOC1, stronger effect = lower value 0.992 | S. cerevisiae deletion strains, locus YKL009W, strain mrt4, stronger effect = lower value 0.962 | S. cerevisiae deletion strains, locus YKL068W, stronger effect = lower value 0.977 | S. cerevisiae deletion strains, locus YKL085W, strain MDH1 (second series), stronger effect = lower value 0.972 | S. cerevisiae deletion strains, locus YKL085W, strain MDH1, stronger effect = lower value 0.972 | S. cerevisiae deletion strains, locus YKL160W, strain elf1, stronger effect = lower value 0.977 | S. cerevisiae deletion strains, locus YKL190W, strain CNB1, stronger effect = lower value 0.987 | S. cerevisiae deletion strains, locus YKR001C, strain vps1, stronger effect = lower value 1 | S. cerevisiae deletion strains, locus YKR026C, strain gcn3, stronger effect = lower value 0.979 | S. cerevisiae deletion strains, locus YKR091W, strain srl3, stronger effect = lower value 1 | S. cerevisiae deletion strains, locus YLL001W, strain dnm1, stronger effect = lower value 0.944 | S. cerevisiae deletion strains, locus YLL026W, stronger effect = lower value 0.985 | S. cerevisiae deletion strains, locus YLL041C, strain sdh2, stronger effect = lower value 0.995 | S. cerevisiae deletion strains, locus YLR027C, strain aat2, stronger effect = lower value 0.992 | S. cerevisiae deletion strains, locus YLR039C, strain RIC1, stronger effect = lower value 0.958 | S. cerevisiae deletion strains, locus YLR058C, strain SHM2, stronger effect = lower value 0.989 | S. cerevisiae deletion strains, locus YLR102C, strain apc9, stronger effect = lower value 0.988 | S. cerevisiae deletion strains, locus YLR113W, strain HOG1, stronger effect = lower value 1.05 | S. cerevisiae deletion strains, locus YLR221C, strain rsa3, stronger effect = lower value 1 | S. cerevisiae deletion strains, locus YLR258W, strain gsy2, stronger effect = lower value 0.997 | S. cerevisiae deletion strains, locus YLR262C, strain YPT6 (second series), stronger effect = lower value 0.983 | S. cerevisiae deletion strains, locus YLR262C, strain YPT6, stronger effect = lower value 0.954 | S. cerevisiae deletion strains, locus YLR268W, strain sec22, stronger effect = lower value 0.985 | S. cerevisiae deletion strains, locus YLR320W, strain mms22, stronger effect = lower value 1.02 | S. cerevisiae deletion strains, locus YLR330W, strain CHS5, stronger effect = lower value 0.972 | S. cerevisiae deletion strains, locus YLR342W, strain FKS1 (second series), stronger effect = lower value 0.973 | S. cerevisiae deletion strains, locus YLR342W, strain FKS1, stronger effect = lower value 0.984 | S. cerevisiae deletion strains, locus YLR357W, strain rsc2, stronger effect = lower value 0.99 | S. cerevisiae deletion strains, locus YLR370C, strain arc18, stronger effect = lower value 0.982 | S. cerevisiae deletion strains, locus YLR371W, strain rom2, stronger effect = lower value 0.982 | S. cerevisiae deletion strains, locus YLR384C, strain iki3, stronger effect = lower value 0.976 | S. cerevisiae deletion strains, locus YLR418C, strain cdc73, stronger effect = lower value 0.978 | S. cerevisiae deletion strains, locus YML016C, strain PPZ1, stronger effect = lower value 0.992 | S. cerevisiae deletion strains, locus YML032C, strain rad52, stronger effect = lower value 1 | S. cerevisiae deletion strains, locus YML120C, strain ndi1, stronger effect = lower value 0.976 | S. cerevisiae deletion strains, locus YML124C, strain tub3, stronger effect = lower value 0.995 | S. cerevisiae deletion strains, locus YMR058W, strain fet3, stronger effect = lower value 0.982 | S. cerevisiae deletion strains, locus YMR078C, strain ctf18, stronger effect = lower value 0.984 | S. cerevisiae deletion strains, locus YMR125W, strain sto1, stronger effect = lower value 0.994 | S. cerevisiae deletion strains, locus YMR129W, stronger effect = lower value 0.998 | S. cerevisiae deletion strains, locus YMR205C, strain PFK2, stronger effect = lower value 0.992 | S. cerevisiae deletion strains, locus YMR223W, strain ubp8, stronger effect = lower value 0.968 | S. cerevisiae deletion strains, locus YMR231W, strain pep5, stronger effect = lower value 0.991 | S. cerevisiae deletion strains, locus YMR263W, strain SAP30, stronger effect = lower value 0.998 | S. cerevisiae deletion strains, locus YMR307W, strain GAS1, stronger effect = lower value 0.982 | S. cerevisiae deletion strains, locus YNL067W, strain RPL9B, stronger effect = lower value 1.03 | S. cerevisiae deletion strains, locus YNL071W, strain lat1, stronger effect = lower value 1.01 | S. cerevisiae deletion strains, locus YNL183C, strain NPR1, stronger effect = lower value 0.958 | S. cerevisiae deletion strains, locus YNL209W, strain ssb2, stronger effect = lower value 0.99 | S. cerevisiae deletion strains, locus YNL233W, strain BNI4, stronger effect = lower value 1.04 | S. cerevisiae deletion strains, locus YNL248C, strain rpa49, stronger effect = lower value 0.989 | S. cerevisiae deletion strains, locus YNL250W, strain rad50, stronger effect = lower value 0.96 | S. cerevisiae deletion strains, locus YNL271C, strain bni1, stronger effect = lower value 0.979 | S. cerevisiae deletion strains, locus YNL298W, strain CLA4, stronger effect = lower value 0.976 | S. cerevisiae deletion strains, locus YNL307C, strain MCK1, stronger effect = lower value 0.991 | S. cerevisiae deletion strains, locus YNL322C, strain KRE1 (second series), stronger effect = lower value 0.991 | S. cerevisiae deletion strains, locus YNR049C, strain mso1, stronger effect = lower value 0.988 | S. cerevisiae deletion strains, locus YNR052C, strain pop2, stronger effect = lower value 0.986 | S. cerevisiae deletion strains, locus YOL006C, strain TOP1, stronger effect = lower value 1.1 | S. cerevisiae deletion strains, locus YOL012C, strain htz1 1.43 | S. cerevisiae deletion strains, locus YOL147C, strain pex11, stronger effect = lower value 0.98 | S. cerevisiae deletion strains, locus YOR001W, strain rrp6, stronger effect = lower value 0.971 | S. cerevisiae deletion strains, locus YOR061W, strain CKA2, stronger effect = lower value 0.986 | S. cerevisiae deletion strains, locus YOR069W, strain VPS5, stronger effect = lower value 0.982 | S. cerevisiae deletion strains, locus YOR070C, strain gyp1, stronger effect = lower value 1 | S. cerevisiae deletion strains, locus YOR080W, strain dia2, stronger effect = lower value 0.982 | S. cerevisiae deletion strains, locus YOR083W, strain WHI5, stronger effect = lower value 0.976 | S. cerevisiae deletion strains, locus YOR106W, strain vam3, stronger effect = lower value 0.974 | S. cerevisiae deletion strains, locus YOR136W, strain idh2, stronger effect = lower value 0.992 | S. cerevisiae deletion strains, locus YOR144C, strain elg1, stronger effect = lower value 0.996 | S. cerevisiae deletion strains, locus YOR184W, strain ser1, stronger effect = lower value 0.983 | S. cerevisiae deletion strains, locus YOR231W, strain MKK1, stronger effect = lower value 1.02 | S. cerevisiae deletion strains, locus YOR265W, strain rbl2, stronger effect = lower value 0.998 | S. cerevisiae deletion strains, locus YOR270C, strain vph1, stronger effect = lower value 0.996 | S. cerevisiae deletion strains, locus YOR290C, strain snf2, stronger effect = lower value 1.01 | S. cerevisiae deletion strains, locus YOR316C, strain cot1, stronger effect = lower value 1 | S. cerevisiae deletion strains, locus YPL051W, strain arl3, stronger effect = lower value 0.992 | S. cerevisiae deletion strains, locus YPL078C, strain atp4, stronger effect = lower value 0.955 | S. cerevisiae deletion strains, locus YPL106C, strain sse1, stronger effect = lower value 0.994 | S. cerevisiae deletion strains, locus YPL240C, strain hsp82, stronger effect = lower value 0.979 | S. cerevisiae deletion strains, locus YPL256C, strain CLN2, stronger effect = lower value 1.04 | S. cerevisiae deletion strains, locus YPR119W, strain clb2, stronger effect = lower value 0.99 | S. cerevisiae deletion strains, locus YPR141C, strain kar3, stronger effect = lower value 0.974 | S. cerevisiae deletion strains, locus YPR163C, strain tif3, stronger effect = lower value 0.977 | S. cerevisiae deletion strains, locus YPR167C, strain met16, stronger effect = lower value 0.985 | S. cerevisiae deletion strains, strain wtn01, stronger effect = lower value 0.991 | S. cerevisiae strains, strain wild type, stronger effect = lower value 0.999
